# In PMC7862700, “An all-to-all approach to the identification of sequence-specific readers for epigenetic DNA modifications on cytosine”:
# Tests used:
# Experiment in all cases: DAPPL (digital affinity profiling via proximity ligation, sequencing); 10 mM Tris-HCl pH 7.5, 50 mM NaCl, 1 mM DTT, 4% glycerol, room temperature, 30 min; GST-TFs on glutathione beads, 16-mer random dsDNA library, 0.1% formaldehyde crosslink after washing; high values mean tight binding
# [1] = target: T1, FLI1 (Homo sapiens, UniProt Q01543 1-452); conditions: protein: recombinant; tags: N-terminal GST; dsDNA, one strand shown
# T1 sequence: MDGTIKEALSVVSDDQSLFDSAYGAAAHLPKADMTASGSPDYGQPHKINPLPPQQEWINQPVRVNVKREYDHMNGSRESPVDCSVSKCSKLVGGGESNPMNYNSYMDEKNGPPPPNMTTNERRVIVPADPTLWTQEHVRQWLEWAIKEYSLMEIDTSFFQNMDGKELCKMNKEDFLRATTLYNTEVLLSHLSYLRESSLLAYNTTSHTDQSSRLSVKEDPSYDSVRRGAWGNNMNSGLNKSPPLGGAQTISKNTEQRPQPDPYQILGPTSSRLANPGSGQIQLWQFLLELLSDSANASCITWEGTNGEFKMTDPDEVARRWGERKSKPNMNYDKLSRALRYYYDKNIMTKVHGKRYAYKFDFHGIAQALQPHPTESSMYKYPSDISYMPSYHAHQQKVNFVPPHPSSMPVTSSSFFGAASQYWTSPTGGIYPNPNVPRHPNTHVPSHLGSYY
# How it was run: (§1)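 Pools of DNA-barcoded human transcription factors, expressed in yeast as GST fusions on glutathione beads and combined with a tag-only sample, were incubated with 200 nmole of a 16-mer random double-stranded DNA library. Incubation took 30 min at room temperature in Tris/NaCl/DTT/glycerol buffer and was followed by washing, 0.1% formaldehyde crosslinking, proximity ligation (BsaI/T4 ligase, 1 h, 37 °C), PCR amplification and sequencing on an Illumina NextSeq500. Binding signal is the ratio of a hexamer's read frequency for a factor to its frequency for the tag-only sample.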
# [2] = target: T2, ELK1 (Homo sapiens, UniProt P19419 1-428); conditions: protein: recombinant; tags: N-terminal GST; dsDNA, one strand shown
# T2 sequence: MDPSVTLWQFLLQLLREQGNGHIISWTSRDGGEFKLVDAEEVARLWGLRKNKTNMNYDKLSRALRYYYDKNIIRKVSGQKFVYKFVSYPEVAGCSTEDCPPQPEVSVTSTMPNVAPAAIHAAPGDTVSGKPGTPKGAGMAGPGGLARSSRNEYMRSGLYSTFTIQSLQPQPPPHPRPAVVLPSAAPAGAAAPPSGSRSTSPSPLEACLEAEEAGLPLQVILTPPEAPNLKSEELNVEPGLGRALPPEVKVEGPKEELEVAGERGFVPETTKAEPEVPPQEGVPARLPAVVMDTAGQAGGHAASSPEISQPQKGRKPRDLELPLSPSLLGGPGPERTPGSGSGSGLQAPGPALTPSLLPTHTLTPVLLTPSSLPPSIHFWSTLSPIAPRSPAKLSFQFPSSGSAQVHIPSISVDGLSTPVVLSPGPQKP
# How it was run: as §1
# [3] = target: T3, GABPA (Homo sapiens, UniProt Q06546 1-454); conditions: protein: recombinant; tags: N-terminal GST; dsDNA, one strand shown
# T3 sequence: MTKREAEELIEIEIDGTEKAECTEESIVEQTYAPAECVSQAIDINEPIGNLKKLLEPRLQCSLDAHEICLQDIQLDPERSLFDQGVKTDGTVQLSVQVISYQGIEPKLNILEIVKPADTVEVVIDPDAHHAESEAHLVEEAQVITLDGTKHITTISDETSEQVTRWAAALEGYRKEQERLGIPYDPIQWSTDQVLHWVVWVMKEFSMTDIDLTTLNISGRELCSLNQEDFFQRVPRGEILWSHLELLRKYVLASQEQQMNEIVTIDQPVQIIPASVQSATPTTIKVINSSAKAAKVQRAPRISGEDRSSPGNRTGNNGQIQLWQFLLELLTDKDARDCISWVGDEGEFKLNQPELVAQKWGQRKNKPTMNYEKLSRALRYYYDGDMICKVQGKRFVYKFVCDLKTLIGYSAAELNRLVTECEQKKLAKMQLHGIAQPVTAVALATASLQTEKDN
# How it was run: as §1
# [4] = target: T4, ERG (Homo sapiens, UniProt P11308 1-479); conditions: protein: recombinant; tags: N-terminal GST; dsDNA, one strand shown
# T4 sequence: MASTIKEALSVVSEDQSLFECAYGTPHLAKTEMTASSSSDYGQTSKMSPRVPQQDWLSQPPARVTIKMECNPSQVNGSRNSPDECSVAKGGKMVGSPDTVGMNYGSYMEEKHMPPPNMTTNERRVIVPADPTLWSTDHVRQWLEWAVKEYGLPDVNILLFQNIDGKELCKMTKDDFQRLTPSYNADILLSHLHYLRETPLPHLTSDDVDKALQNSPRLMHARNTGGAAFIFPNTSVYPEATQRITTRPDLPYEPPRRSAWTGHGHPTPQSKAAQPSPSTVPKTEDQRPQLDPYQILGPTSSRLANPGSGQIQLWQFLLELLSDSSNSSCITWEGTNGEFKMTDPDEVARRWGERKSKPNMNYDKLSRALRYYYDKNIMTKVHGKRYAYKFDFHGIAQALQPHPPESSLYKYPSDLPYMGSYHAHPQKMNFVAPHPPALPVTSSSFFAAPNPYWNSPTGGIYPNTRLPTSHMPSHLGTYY
# How it was run: as §1
# [5] = target: ELF1 (Homo sapiens, UniProt P32519 1-619); conditions: protein: recombinant; tags: N-terminal GST; dsDNA, one strand shown
# How it was run: as §1
# [6] = target: T5, EHF (Homo sapiens, UniProt Q9NZC4 1-300); conditions: protein: recombinant; tags: N-terminal GST; dsDNA, one strand shown
# T5 sequence: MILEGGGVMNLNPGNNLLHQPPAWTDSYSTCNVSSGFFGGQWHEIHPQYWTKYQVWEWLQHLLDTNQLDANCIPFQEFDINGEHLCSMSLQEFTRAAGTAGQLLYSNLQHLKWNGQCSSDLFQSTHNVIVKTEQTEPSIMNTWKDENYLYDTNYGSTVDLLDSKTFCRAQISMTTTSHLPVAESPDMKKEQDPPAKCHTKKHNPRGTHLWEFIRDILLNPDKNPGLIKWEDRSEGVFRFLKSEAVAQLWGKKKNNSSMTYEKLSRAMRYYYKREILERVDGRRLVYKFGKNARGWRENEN
# How it was run: as §1
# [7] = target: SPI1 (Homo sapiens, UniProt P17947 1-270); conditions: protein: recombinant; tags: N-terminal GST; dsDNA, one strand shown
# How it was run: as §1
# [8] = target: SPIB (Homo sapiens, UniProt Q01892 1-262); conditions: protein: recombinant; tags: N-terminal GST; dsDNA, one strand shown
# How it was run: as §1
# [9] = target: T6, ELK3 (Homo sapiens, UniProt P41970 1-407); conditions: protein: recombinant; tags: N-terminal GST; dsDNA, one strand shown
# T6 sequence: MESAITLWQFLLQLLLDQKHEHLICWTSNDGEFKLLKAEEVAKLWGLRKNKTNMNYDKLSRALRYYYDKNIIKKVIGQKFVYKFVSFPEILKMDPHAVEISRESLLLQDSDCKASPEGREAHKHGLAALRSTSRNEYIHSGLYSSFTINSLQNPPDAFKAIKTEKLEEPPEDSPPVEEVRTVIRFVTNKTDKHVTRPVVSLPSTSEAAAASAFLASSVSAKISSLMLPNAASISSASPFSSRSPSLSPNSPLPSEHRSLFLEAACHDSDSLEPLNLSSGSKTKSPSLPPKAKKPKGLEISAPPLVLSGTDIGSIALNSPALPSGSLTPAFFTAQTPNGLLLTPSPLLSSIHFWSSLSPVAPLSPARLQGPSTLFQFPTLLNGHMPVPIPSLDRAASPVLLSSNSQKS
# How it was run: as §1
# [10] = target: T7, FEV (Homo sapiens, UniProt Q99581 1-238); conditions: protein: recombinant; tags: N-terminal GST; dsDNA, one strand shown
# T7 sequence: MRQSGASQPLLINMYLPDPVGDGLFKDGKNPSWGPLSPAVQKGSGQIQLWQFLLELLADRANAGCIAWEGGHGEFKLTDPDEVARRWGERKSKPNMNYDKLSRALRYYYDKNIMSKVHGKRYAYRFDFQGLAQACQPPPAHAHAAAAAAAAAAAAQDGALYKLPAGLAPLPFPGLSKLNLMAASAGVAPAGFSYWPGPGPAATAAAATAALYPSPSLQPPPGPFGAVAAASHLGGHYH
# How it was run: as §1
# [11] = target: ETV5 (Homo sapiens, UniProt P41161 1-510); conditions: protein: recombinant; tags: N-terminal GST; dsDNA, one strand shown
# How it was run: as §1
# [12] = target: HSF1 (Homo sapiens, UniProt Q00613 1-529); conditions: protein: recombinant; tags: N-terminal GST; chain copies: 3; dsDNA, one strand shown
# How it was run: as §1
# [13] = target: T8, SPIC (Homo sapiens, UniProt Q8N5J4 1-248); conditions: protein: recombinant; tags: N-terminal GST; dsDNA, one strand shown
# T8 sequence: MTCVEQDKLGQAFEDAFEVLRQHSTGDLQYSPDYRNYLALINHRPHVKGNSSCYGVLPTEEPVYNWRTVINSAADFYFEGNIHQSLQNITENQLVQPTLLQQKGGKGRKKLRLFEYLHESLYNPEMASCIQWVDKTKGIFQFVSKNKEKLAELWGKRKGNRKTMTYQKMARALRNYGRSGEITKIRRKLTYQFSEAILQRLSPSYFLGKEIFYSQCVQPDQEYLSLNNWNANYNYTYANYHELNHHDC
# How it was run: as §1
# [14] = target: ELF4 (Homo sapiens, UniProt Q99607 1-663); conditions: protein: recombinant; tags: N-terminal GST; dsDNA, one strand shown
# How it was run: as §1
# [15] = target: T9, ELK4 (Homo sapiens, UniProt P28324-2 1-405); conditions: protein: recombinant; tags: N-terminal GST; dsDNA, one strand shown
# T9 sequence: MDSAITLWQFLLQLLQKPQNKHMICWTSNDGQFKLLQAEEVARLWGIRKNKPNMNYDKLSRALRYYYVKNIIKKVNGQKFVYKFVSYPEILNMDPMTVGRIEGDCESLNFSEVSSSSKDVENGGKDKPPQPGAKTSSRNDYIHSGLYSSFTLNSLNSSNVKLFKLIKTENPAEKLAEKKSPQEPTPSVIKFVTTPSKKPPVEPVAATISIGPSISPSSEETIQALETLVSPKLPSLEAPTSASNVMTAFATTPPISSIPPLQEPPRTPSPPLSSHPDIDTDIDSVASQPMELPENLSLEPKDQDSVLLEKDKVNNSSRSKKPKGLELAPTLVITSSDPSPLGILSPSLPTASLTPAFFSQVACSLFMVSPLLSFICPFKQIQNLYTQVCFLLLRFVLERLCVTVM
# How it was run: as §1
# [16] = target: T10, ETV2 (Homo sapiens, UniProt O00321 1-342); conditions: protein: recombinant; tags: N-terminal GST; dsDNA, one strand shown
# T10 sequence: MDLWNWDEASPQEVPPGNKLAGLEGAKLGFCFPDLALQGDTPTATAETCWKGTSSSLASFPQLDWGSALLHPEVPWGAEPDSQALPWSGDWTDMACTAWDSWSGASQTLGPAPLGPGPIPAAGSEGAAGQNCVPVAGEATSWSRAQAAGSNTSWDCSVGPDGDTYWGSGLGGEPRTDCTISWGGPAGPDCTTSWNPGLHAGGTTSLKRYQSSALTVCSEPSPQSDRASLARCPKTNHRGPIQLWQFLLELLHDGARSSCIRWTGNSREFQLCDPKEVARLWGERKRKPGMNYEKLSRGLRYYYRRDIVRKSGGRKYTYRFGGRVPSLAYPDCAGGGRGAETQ
# How it was run: as §1
# [17] = target: T11, ELF3 (Homo sapiens, UniProt P78545 1-371); conditions: protein: recombinant; tags: N-terminal GST; dsDNA, one strand shown
# T11 sequence: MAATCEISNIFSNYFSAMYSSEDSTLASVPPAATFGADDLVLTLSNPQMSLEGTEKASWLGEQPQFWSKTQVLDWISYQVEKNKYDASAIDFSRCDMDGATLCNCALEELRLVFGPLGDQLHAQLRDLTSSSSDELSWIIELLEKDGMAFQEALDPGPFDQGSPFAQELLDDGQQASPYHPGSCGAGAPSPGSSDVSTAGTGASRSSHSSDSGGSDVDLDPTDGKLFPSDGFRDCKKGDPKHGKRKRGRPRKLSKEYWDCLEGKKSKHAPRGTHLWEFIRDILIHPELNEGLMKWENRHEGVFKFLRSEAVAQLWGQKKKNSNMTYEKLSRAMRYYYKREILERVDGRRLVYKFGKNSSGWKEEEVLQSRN
# How it was run: as §1
# [18] = target: CRX (Homo sapiens, UniProt O43186 1-299); conditions: protein: recombinant; tags: N-terminal GST; dsDNA, one strand shown
# How it was run: as §1
# [19] = target: ETV1 (Homo sapiens, UniProt P50549 1-477); conditions: protein: recombinant; tags: N-terminal GST; dsDNA, one strand shown
# How it was run: as §1
# Sequence of CRX (O43186 whole entry): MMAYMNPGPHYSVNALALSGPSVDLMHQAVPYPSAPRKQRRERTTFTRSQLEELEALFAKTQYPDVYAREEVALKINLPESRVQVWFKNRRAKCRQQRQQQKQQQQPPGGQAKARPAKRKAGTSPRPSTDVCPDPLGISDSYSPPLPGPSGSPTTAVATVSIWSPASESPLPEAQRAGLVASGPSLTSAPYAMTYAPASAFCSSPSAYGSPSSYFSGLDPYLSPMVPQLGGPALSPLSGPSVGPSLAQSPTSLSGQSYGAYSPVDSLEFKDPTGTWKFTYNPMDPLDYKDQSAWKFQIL
# Sequence of ELF4 (Q99607 whole entry): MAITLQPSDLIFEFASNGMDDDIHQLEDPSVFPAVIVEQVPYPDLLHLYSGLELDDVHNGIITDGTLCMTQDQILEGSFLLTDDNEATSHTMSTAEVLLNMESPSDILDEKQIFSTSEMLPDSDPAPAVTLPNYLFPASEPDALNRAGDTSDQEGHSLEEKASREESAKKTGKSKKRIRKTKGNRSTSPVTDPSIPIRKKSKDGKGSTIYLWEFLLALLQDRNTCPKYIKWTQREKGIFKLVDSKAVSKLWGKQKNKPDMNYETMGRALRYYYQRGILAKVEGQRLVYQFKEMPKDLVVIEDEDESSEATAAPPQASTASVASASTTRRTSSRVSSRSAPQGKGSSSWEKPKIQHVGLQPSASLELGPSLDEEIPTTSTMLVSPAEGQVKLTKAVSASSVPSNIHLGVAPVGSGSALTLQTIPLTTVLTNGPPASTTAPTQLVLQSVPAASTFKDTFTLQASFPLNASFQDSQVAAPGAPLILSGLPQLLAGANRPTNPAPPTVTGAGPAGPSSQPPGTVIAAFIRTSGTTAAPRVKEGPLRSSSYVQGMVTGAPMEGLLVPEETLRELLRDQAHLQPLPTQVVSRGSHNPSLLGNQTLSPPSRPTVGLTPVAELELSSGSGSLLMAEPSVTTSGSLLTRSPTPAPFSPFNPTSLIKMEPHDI
# Sequence of HSF1 (Q00613 whole entry): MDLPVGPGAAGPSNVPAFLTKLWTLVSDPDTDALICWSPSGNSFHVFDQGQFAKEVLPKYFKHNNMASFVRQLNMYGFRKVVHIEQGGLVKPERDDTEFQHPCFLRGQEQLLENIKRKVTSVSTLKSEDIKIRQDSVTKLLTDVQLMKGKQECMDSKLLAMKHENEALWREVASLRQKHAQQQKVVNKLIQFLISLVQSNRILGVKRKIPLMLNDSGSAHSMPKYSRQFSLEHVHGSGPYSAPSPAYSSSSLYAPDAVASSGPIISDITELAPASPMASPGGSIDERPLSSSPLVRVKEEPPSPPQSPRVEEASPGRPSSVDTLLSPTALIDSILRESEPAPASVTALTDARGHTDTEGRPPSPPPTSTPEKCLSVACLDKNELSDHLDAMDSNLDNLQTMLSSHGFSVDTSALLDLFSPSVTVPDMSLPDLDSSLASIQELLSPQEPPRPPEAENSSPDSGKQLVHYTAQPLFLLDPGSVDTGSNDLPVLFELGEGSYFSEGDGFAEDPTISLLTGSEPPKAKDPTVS
# Sequence of SPIB (Q01892 whole entry): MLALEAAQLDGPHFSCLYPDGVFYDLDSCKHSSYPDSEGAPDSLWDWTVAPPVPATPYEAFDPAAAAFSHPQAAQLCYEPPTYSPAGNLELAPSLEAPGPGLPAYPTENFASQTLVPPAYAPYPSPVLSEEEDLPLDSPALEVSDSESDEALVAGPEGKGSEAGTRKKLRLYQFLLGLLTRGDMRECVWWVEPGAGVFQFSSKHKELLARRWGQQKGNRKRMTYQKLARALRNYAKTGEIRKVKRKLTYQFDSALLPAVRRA
# Sequence of ETV1 (P50549 whole entry): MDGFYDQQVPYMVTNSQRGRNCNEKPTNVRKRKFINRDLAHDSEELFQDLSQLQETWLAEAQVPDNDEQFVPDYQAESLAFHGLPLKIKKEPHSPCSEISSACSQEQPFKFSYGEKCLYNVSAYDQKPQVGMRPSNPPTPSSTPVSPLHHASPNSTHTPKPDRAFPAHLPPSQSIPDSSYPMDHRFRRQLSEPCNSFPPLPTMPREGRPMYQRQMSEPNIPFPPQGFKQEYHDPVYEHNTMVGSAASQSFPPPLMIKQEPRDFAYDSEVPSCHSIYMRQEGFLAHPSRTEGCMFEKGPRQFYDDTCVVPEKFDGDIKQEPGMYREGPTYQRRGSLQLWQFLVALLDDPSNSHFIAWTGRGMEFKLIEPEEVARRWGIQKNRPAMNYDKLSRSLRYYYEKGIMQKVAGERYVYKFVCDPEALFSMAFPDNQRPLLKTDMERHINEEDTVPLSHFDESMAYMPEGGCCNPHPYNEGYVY
# Sequence of ETV5 (P41161 whole entry): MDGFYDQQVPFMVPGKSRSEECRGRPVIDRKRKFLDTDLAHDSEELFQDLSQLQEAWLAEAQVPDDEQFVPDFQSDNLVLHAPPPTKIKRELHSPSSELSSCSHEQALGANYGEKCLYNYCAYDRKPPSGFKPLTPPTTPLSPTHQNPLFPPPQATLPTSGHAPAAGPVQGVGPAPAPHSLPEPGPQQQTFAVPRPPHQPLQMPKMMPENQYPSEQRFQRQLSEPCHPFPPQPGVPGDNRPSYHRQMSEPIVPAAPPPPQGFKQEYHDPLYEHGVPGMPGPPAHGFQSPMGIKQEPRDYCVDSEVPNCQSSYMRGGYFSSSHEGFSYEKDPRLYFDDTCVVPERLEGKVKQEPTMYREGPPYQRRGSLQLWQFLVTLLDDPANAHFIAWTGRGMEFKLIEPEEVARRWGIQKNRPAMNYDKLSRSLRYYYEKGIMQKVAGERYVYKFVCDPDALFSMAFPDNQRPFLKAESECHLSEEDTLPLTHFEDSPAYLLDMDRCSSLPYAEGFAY
# Sequence of ELF1 (P32519 whole entry): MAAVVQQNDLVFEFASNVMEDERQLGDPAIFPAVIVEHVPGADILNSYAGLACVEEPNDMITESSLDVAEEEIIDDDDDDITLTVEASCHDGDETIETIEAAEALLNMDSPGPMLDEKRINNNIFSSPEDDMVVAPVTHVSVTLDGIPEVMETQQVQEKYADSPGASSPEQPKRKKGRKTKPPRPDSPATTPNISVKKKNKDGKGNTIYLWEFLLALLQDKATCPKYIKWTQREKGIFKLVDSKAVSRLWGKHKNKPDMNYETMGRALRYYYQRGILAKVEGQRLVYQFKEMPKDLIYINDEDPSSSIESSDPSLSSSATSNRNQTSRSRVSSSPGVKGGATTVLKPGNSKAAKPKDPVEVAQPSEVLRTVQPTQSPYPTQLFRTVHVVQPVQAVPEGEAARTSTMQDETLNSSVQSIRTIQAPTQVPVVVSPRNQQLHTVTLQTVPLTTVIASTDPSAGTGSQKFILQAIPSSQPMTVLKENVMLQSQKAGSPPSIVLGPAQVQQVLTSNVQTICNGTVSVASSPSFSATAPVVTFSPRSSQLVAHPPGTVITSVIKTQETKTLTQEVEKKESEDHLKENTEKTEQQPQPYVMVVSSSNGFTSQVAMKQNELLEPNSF
sequence,measurement,setting,value
ATTCCA,binding signal,[1],"1.17 fold enrichment (6-mer frequency, TF over GST control)"
same,binding signal,[2],"1.1 fold enrichment (6-mer frequency, TF over GST control)"
same,binding signal,[3],"1.16 fold enrichment (6-mer frequency, TF over GST control)"
same,binding signal,[4],"1.14 fold enrichment (6-mer frequency, TF over GST control)"
same,binding signal,[5],"1.22 fold enrichment (6-mer frequency, TF over GST control)"
same,binding signal,[6],"1.13 fold enrichment (6-mer frequency, TF over GST control)"
same,binding signal,[7],"1.16 fold enrichment (6-mer frequency, TF over GST control)"
same,binding signal,[8],"1.1 fold enrichment (6-mer frequency, TF over GST control)"
same,binding signal,[9],"1.25 fold enrichment (6-mer frequency, TF over GST control)"
same,binding signal,[10],"1.07 fold enrichment (6-mer frequency, TF over GST control)"
same,binding signal,[11],"1.18 fold enrichment (6-mer frequency, TF over GST control)"
same,binding signal,[12],"2.28 fold enrichment (6-mer frequency, TF over GST control)"
same,binding signal,[13],"1.14 fold enrichment (6-mer frequency, TF over GST control)"
same,binding signal,[14],"1.25 fold enrichment (6-mer frequency, TF over GST control)"
same,binding signal,[15],"1.19 fold enrichment (6-mer frequency, TF over GST control)"
same,binding signal,[16],"1.25 fold enrichment (6-mer frequency, TF over GST control)"
same,binding signal,[17],"1.04 fold enrichment (6-mer frequency, TF over GST control)"
same,binding signal,[18],"1.58 fold enrichment (6-mer frequency, TF over GST control)"
same,binding signal,[19],"1.11 fold enrichment (6-mer frequency, TF over GST control)"
